Records with an inconclusive call do not appear. Where a call stands in place of a potency, no number is given. Unmarked numbers belong to inactive results. Activity calls are given as the source filed them. Calls follow the shape of the full dose curve.
Molecular target: Beta-2 adrenergic receptor (Homo sapiens) (UniProt P07550)
Test: Adrenergic beta2 receptor (ADRB2) small molecule antagonists, cell-based qHTS assay (AID 1963592); also: nearly all actives have a fitted effect of over 50% in size
Settings: CHO-ADRB2 cells, isoproterenol-stimulated cAMP HTRF ratio, 0.5 h; series mostly up to 92.4 µM
Excerpt: U.S. Tox21 Program National Center for Advancing Translational Sciences [NCATS] Division of Preclinical Innovation [DPI] U.S. Environmental Protection Agency [EPA] National Institutes of Environmental Health Sciences [NIEHS] National Toxicology Program [NTP] U.S. Food and Drug Administration [FDA] Tox21 Assay Overview: Beta adrenergic receptors (Beta-ARs) belong to the G-protein coupled receptor (GPCR) superfamily, includes three subtypes - beta1, beta2, and beta3. Beta1-AR is the predominant receptor subtype expressed in the heart, and beta2-AR is expressed in the kidney, lung, blood vessel and in the heart, and beta3 is found in the adipocytes. Beta1 and 2 ARs couple to Gs protein and elevate cyclic adenosine mono phosphate (cAMP), which activates protein kinase A and leads to the downstream signaling responsible for the physiological actions. Beta-AR agonists or antagonists are the most prescribed therapeutic agents for heart failure and asthma, and these were one of the first target receptors for the rational drug design. Tox21 10K compound library was screened using the cAMP-Gs dynamic assay (Cisbio Bioassays, Shelton, CT) to identify agonists/antagonists of the Gs-coupled human adrenergic, beta2 receptor (ADRB2) in the CHO-ADRB2 cell line (Codex BioSolutions, Inc. Gaithersburg, MD), which stably over-expresses ADRB2. The principle of cAMP-Gs dynamic assay is based on HTRF technology, which facilitates the fluorescence resonance energy transfer (FRET) between donor Europium cryptate and acceptor d2-labeled cAMP. The cAMP generated within cells competes with the red acceptor, d2-labled cAMP, for binding to the monoclonal anti-cAMP-cryptate (Europium donor). An increase in intracellular cAMP leads to the disruption of FRET signal, and the signal is inversely proportional to the cAMP concentration. Propranolol HCl (Sigma-Aldrich, St. Louis, MO) was used as a positive control in the screening.
Tox21 Assay Protocol Summary: CHO-ADRB2 cells were dispensed at 1,000/well in 4uL assay medium into white/solid 1536-well plates (Greiner Bio-One North America Inc., Monroe, NC) using a Multidrop Combi dispenser (ThermoFisher Scientific, Waltham, MA). The assay plates were incubated at 37C and 5% CO2 for an overnight (18-20hr). Then positive control and test compounds dissolved in DMSO were transferred to the assay plates at 23nL using a Pintool station (Wako, San Diego, CA). Following the compound and positive control transfer, 1uL agonist-stimulation mix containing 1nM Isoproterenol HCl, 100uM IBMX and 25uM Ro-20-1724 was added to each well of the assay plates using BioRAPTR Flying Reagent Dispenser (FRD, Beckman Coulter, Brea, CA). The assay plates were incubated at room temperature for 0.5hr. Then 2.5ul each d2-labled cAMP and anti-cAMP-cryptate solutions were added separately to each well of the assay plates using an FRD and the assay plates were incubated at room temperature for 1hr. The fluorescence signal was measured at two different wavelengths (665nm and 615nm) using an Envision plate reader (Perkin Elmer, Shelton, CT). Data were expressed as the ratio of 665 nm/615 nm.

Sequence of Beta-2 adrenergic receptor (Homo sapiens) (P07550 whole entry, looked up): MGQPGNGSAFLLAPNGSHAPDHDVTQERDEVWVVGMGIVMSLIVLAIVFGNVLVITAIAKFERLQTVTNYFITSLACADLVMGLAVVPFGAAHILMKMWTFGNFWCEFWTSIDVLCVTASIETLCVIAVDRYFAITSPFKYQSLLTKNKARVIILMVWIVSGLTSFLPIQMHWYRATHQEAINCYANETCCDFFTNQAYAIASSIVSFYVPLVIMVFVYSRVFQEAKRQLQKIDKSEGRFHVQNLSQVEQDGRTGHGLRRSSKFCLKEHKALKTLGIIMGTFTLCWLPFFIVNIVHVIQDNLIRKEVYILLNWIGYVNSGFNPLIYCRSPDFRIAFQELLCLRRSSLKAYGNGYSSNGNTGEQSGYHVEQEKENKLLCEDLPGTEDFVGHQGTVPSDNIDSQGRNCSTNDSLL

SMILES | Potency | activity change, negative = inhibition
COc1cc(C(=O)OCCCN2CCCN(CCCOC(=O)c3cc(OC)c(OC)c(OC)c3)CC2)cc(OC)c1OC | inactive | 
CCCCO | inactive | 
CCC(C(=O)NC(=O)NC(C)=O)c1ccccc1 (stereo not given) | inactive | 
COc1ccc(C(=O)c2ccc(C)cc2)c(O)c1 | inactive | 
COC(=O)C(C)=O | inactive | 
C=C(C)C(=O)OCCO | inactive | 
C=C[Si](OCC)(OCC)OCC | inactive | 
CCCC(=O)OCCC(C)CCC=C(C)C (stereo not given) | inactive | 
NNC(=O)CP(=O)(c1ccccc1)c1ccccc1 | inactive | 
O=[N+]([O-])c1cc[n+]([O-])cc1 | inactive | 
Cc1oc2c(NC(=O)c3c(Cl)cccc3Cl)cccc2c1C(C)(C)O | inactive | 
C1COCO1 | inactive | 
C[C@@H](c1ncncc1F)C(O)(Cn1cncn1)c1ccc(F)cc1F (stereo not given in full) | inactive | 
CC(C)COC(=O)c1ccc(O)cc1 | inactive | 
COC(=O)CC(C)=O | inactive | 
Oc1cc(Cl)cc(Cl)c1Cl | inactive | 
C=C(C)C1CCC(C)(O)CC1 (stereo not given) | inactive | 
COc1nc(C)nc(N)n1 | inactive | 
CCNc1nc(NC(C)CC)nc(OC)n1 (stereo not given) | inactive | 
CCCCc1oc2ccccc2c1C(=O)c1cc(I)c(OCCN(CC)CC)c(I)c1 | inactive | 

SMILES | Potency | activity change, negative = inhibition
CCc1ccc(C)cc1 | inactive | 
CC(C)c1cccc(C(C)C)c1NC(=O)NS(=O)(=O)c1cc(C(C)(C)O)co1 | inactive | 
O=C(Oc1ccccc1)Oc1ccccc1 | inactive | 
C[C@@H]1CN(c2c(F)c(F)c3c(=O)c(C(=O)O)cn(C4CC4)c3c2F)C[C@H](C)N1 |  | -4.7% [at 19 µM]
O=C(O)c1cc(Br)c(O)c(Br)c1 | inactive | 
CCCCC(=O)O[C@]1(C(=O)CO)[C@@H](C)C[C@H]2[C@@H]3CCC4=CC(=O)C=C[C@]4(C)[C@@]3(F)[C@@H](O)C[C@@]21C | inactive | 
Oc1ccc2ccccc2c1 | inactive | 
Cc1cc2nc3c(=O)[nH]c(=O)nc-3n(C[C@H](O)[C@H](O)[C@H](O)CO)c2cc1C |  | -10.6% [at 19 µM]
CC(N)=O | inactive | 
CCCCCCCCOC(=O)c1ccc(O)cc1 | inactive | 
c1ccc2sc(SN(C3CCCCC3)C3CCCCC3)nc2c1 | inactive | 
Cc1cc2cc3c(C)cc(=O)oc3c(C)c2o1 | inactive | 
Cc1c(O)cccc1O | inactive | 
CC(CC=O)c1ccccc1 (stereo not given) | inactive | 
C=Cc1ccc(O)c(OC)c1 | inactive | 
C#Cc1cccc(Nc2ncnc3cc(OCCOC)c(OCCOC)cc23)c1 | inactive | 
CCOC(=O)OC(C)OC(=O)[C@@H]1N2C(=O)[C@@H](NC(=O)[C@H](N)c3ccccc3)[C@H]2SC1(C)C (stereo not given in full) | inactive | 
Cc1ccc(O)c(C(C)(C)C)c1 | inactive | 
CC(C)CCCCCCOC(=O)C1CCCCC1C(=O)OCCCCCCC(C)C (stereo not given) | inactive | 
CC1(C)O[C@@H]2C[C@H]3[C@@H]4C[C@H](F)C5=CC(=O)C=C[C@]5(C)[C@H]4[C@@H](O)C[C@]3(C)[C@]2(C(=O)CO)O1 | inactive | 

From PubChem BioAssay (Tox21)
